A selection: hits, their analogues and other compounds. The true share with any hit is near 4%.
TIM10 inh = growth inhibitors of TIM10 yeast strain; S. cerevisiae TIM10 strain growth, BacTiter-Glo luminescence, 24 h; inhibition, % at 10 µM; hit rate 1.4% among 330,000;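 active = inhibition of 40% or more at the single tested concentration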;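 also: wild-type TIM10 isogenic control strain grown at permissive 25 °C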
tim23-1 inh = inhibits growth of tim23-1 mutant yeast | S. cerevisiae tim23-1 growth, BacTiter-Glo luminescence, 24 h | inhibition, % at 20 µM | hit rate 1.3% among 330,000 | AID 463212;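 active = growth inhibition of the mutant yeast at or above 50%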;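 also: temperature-sensitive mutant grown at 25 °C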
NALP1 yeast inh = blocks the NALP1 inflammasome reconstituted in yeast. S. cerevisiae NALP1/ASC/caspase-1 growth, X-gal OD620, 72 h. inhibition, % at 10 µM. hit rate 0.61% among 280,000; in the data active = inhibition mostly above about 24%, no sharp cut-off; inactive = mostly below about 32%
NLRP3 yeast inh = inhibitors of NALP3 inflammasome in yeast | Yeast reconstituted NLRP3/ASC/caspase-1, beta-gal luminescence, 24 h | inhibition, % at 10 µM | hit rate 0.39% among 330,000 | AID 2825;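 active = inhibition of 50% or more; inactive = inhibition below 50%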
tim10-1 inh = inhibits growth of tim10-1 mutant yeast. S. cerevisiae tim10-1 ts strain growth, BacTiter-Glo, 24 h. inhibition, % at 20 µM. hit rate 2.2% among 330,000. AID 463190;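 active = inhibition of at least 40%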;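 also: mutant grown at 25 °C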
tim10-1 confirm = confirmation of tim10-1 mutant yeast growth inhibitors; shares compounds with tim10-1 inh; S. cerevisiae tim10-1 ts strain growth, BacTiter-Glo, 24 h; inhibition, % at 20 µM; hit rate 56% among 7,400;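 active = inhibition of yeast growth at or above a set limit in either of two repeat tests at 20 µM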;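 also: tim10-1 mutant grown at permissive 25 °C to find synthetic lethal compounds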
tim10 confirm = TIM10 yeast growth inhibition, confirmed; shares compounds with TIM10 inh; S. cerevisiae tim10 strain growth, BacTiter-Glo luminescence, 24 h; inhibition, % at 10 µM; hit rate 63% among 4,600;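 active = inhibition of yeast growth at or above a set limit in either of two replicates at 10 µM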; also: this counterscreen used the strain with wild-type TIM10
tim23-1 conf = tim23-1 yeast growth inhibition, confirmed | shares compounds with tim23-1 inh | S. cerevisiae tim23-1 growth, BacTiter-Glo luminescence, 24 h | inhibition, % at 20 µM | hit rate 83% among 4,400 | AID 463218;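 active = inhibition above about 39% in either of two replicate wells at 20 µM, limit read from the data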;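 also: temperature-sensitive tim23-1 mutant grown at 25 °C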
Hits are given with their value; - = inactive; . = not tested or not shown; + = active, no number.

SMILES	TIM10 inh	tim23-1 inh	NALP1 yeast inh	NLRP3 yeast inh	tim10-1 inh	tim10-1 confirm	tim10 confirm	tim23-1 conf
c1ccc(OCCSc2nc3ccccc3[nH]2)cc1	-	-	-	-	-	.	.	.
COc1cccc(OC)c1C(=O)Nc1nc2ccc(S(C)(=O)=O)cc2s1	-	-	-	-	-	.	.	.
CN1/C(=C\C(=O)Nc2ccc(F)cc2)C(C)(C)c2ccccc21	48	68	-	-	45	49	-	72
CSc1ccc(C2N=C(c3ccccc3)NO2)cc1 (stereo not given)	-	-	-	-	-	.	.	.
Cc1ccc(Cl)cc1NC(=O)CC(O)(C(F)(F)F)C(F)(F)F	-	53	-	-	55	57	.	56
Cc1ccc(CN(Cc2ccco2)S(=O)(=O)c2ccc(S(=O)(=O)NCC3CCCO3)cc2)cc1 (stereo not given)	-	-	-	-	-	.	.	.
CC1=NN(c2nc3ccccc3[nH]2)C(=O)/C1=C/N(C)C	-	59	-	-	59	+	.	59
CC(C)(C)c1ccc(C(=O)NC(=S)N2CCCCCC2)cc1	-	-	-	-	-	.	.	.
Fc1ccc(NC(=S)Nc2cccc3ccccc23)cc1	-	52	-	-	43	-	.	45
CC12CCC(C(=O)N(CSC(=S)N/N=C\c3ccccc3Cl)C1=O)C2(C)C (stereo not given)	57	59	-	-	41	-	-	41
COc1cc(OC)c(C(=O)/C=C/c2ccccc2)c(O)c1O	-	58	-	-	51	32	.	63
Cc1cc(C)nc(/N=c2/ssnc2Cl)c1	77	91	-	-	81	83	95	68
O=C(Nc1ccccc1Cl)N1CCCN(c2nc(-c3ccccc3)ns2)CC1	46	55	-	-	43	-	33	45
COc1cc(/C=N/NC(=S)NC2CC3CCC2C3)ccc1O (stereo not given)	49	68	-	-	42	-	43	52
O=[N+]([O-])c1cccc(-c2nc3ccccc3s/c2=N/O)c1	57	82	-	-	71	55	69	54
O=C1c2ccccc2C(=O)N1CC1CCCO1 (stereo not given)	-	-	-	-	-	.	.	.
Cc1ccc(S(=O)c2snnc2C)cc1 (stereo not given)	-	-	-	-	-	.	.	.
COc1ccc(NC(=O)Cn2ccc(C(F)(F)F)n2)cc1S(=O)(=O)N1CCOCC1	-	-	.	-	-	.	.	.
Cc1ccc(-c2cc([C@H]3[C@H]4C=CC[C@@H](C)[C@@H]4C(=O)N3Cc3ccccc3)ccc2F)cc1	-	-	-	-	-	.	.	.
FC(F)C(F)(F)c1cc(-c2ccc(Cl)cc2)n[nH]1	-	52	-	-	52	42	.	41
Cc1c(C2(O)CCCCC2)[nH]c2cc(C(F)(F)F)ccc12	-	56	.	-	42	-	.	64
COc1ccc2c(c1)N(C(=O)CN1C(=O)C3CCCCC3C1=O)C(C)(C)C=C2C (stereo not given)	-	53	-	-	51	46	.	52
CC(=O)Nc1ccccc1C(=O)C(=O)NCCc1ccccc1	-	-	-	-	-	.	.	.
Cc1ccc(C(=O)Nc2ccc(Br)c(C(F)(F)F)c2)cc1	63	67	-	-	75	45	63	62
CCN1CCN(CCCNC(=O)c2ccc(/C=C3/Oc4ccccc4N(Cc4cccc(C)c4)C3=O)cc2)CC1	-	57	-	-	49	-	.	48
SMILES	TIM10 inh	tim23-1 inh	NALP1 yeast inh	NLRP3 yeast inh	tim10-1 inh	tim10-1 confirm	tim10 confirm	tim23-1 conf
COc1ccc(OCCCC(=O)ON=C(N)c2ccccc2Cl)cc1	-	-	.	-	-	.	.	.
Cc1ccc(C(=O)/C=C/c2c[nH]c3ccccc23)cc1	-	80	-	-	44	-	.	44
CCC(C)(C)C1CCC(NC(=O)N2CCN(c3ccccc3O)CC2)CC1 (stereo not given)	-	-	-	-	-	.	.	.
CCOc1ccc2c(c1)-c1c(ssc1=S)C(C)(C)N2	-	52	-	-	48	40	.	56
CCS(=O)(=O)c1nc(S(=O)(=O)c2ccc(C)cc2)c(N2CC(C)CC(C)C2)s1 (stereo not given)	-	-	-	-	-	.	.	.
O=C(CSCc1cccc(Br)c1)N=Nc1c(O)[nH]c2ccccc12	-	53.4	-	-	45.2	-	.	59.3
O=C(CNC(=S)N(Cc1ccccc1)Cc1ccccc1F)NCc1ccccc1	-	-	-	-	-	.	.	.
Cc1cc(N)n(-c2ncnc3scc(-c4ccc(Cl)cc4)c23)n1	-	-	-	-	-	.	.	.
C=CCn1c(=O)/c(=C/c2ccc(Cl)cc2)s/c1=C(/C#N)c1nnc2n1CCCCC2	49	63	-	-	57	33	44	58
Cc1nc2ccccc2c(=O)n1/N=C/c1ccc(N(C)C)cc1	-	-	-	-	-	.	.	.
CCOC(=O)C1=C(C)N=C2SC(C(=O)OC)=CC(=O)N2C1c1ccc(OC)cc1 (stereo not given)	71	75	-	-	69	78	75	60
CSc1nnc2n(C)c3c(c(=O)n12)C1(CCCC1)Cc1ccccc1-3	40	62	-	-	45	-	35	50
CCOc1ccc(C(c2c(NC(=O)c3ccccc3)sc(C)c2C)N2CCN(CCO)CC2)cc1 (stereo not given)	-	-	-	-	-	.	.	.
COc1ccc(C2/C=C\CN(C(=O)Nc3ccc(C(F)(F)F)cc3)CC(=O)N2Cc2ccc(F)cc2)cc1 (stereo not given)	47.3	53.4	-	-	49.5	38.4	-	47.8
CCOC(=O)/C(=N/O)C1=NC(C)(C)Cc2cc(C)c(C)cc21	-	-	-	-	-	.	.	.
Nc1ncnc2c1ncn2C1OC(COP(=O)(O)O)C(O)C1O (stereo not given)	73	81	-	-	85	84	60	88
O=C(NCCCc1ccccc1)Nc1cccc(Cl)c1	46	57	-	-	44	-	-	66
COc1ccc(Br)cc1/C=c1\sc2nc(-c3ccco3)nn2c1=O	42	53	-	-	54	44	38	55
Cc1ccc2nc(Cl)c(/C=C/C(=O)c3ccco3)cc2c1	51.3	63.7	-	-	44.5	-	51.8	50.0
Nc1cc(-c2ccc(OC(F)(F)F)cc2)nn1-c1ccc(Cl)c(Cl)c1	-	57	-	-	46	62	.	61
CCc1ccc(NC(=O)c2cnn(-c3ccccc3)c2C2CCNCC2)cc1	-	-	-	-	-	.	.	.
CCOc1cc(/C=C2\CN(C)C/C(=C\c3ccc(O)c(OCC)c3)C2=O)ccc1O	-	52	-	-	58	47	.	62
